# Results with a measured potency or affinity are listed apart. A number with no mark means an inactive call. No rule for the calls is given here.
# Assay: viability loss in HEK293 cells – cell-based, plate reader, cherry-picked samples, cytotoxicity control, dose response (AID 743446)
# Settings: active compounds read low; at 26 µM unless noted
row,Structure (SMILES),max activity
1,O=C(CCCc1ccccc1)Nc1cccc(C(=O)O)c1,48.9%
2,O=C(O)c1cccc(-c2noc(-c3cccc(Cl)c3)n2)c1,9.55%
3,C[C@H]1CCCCO[C@@H](CN(C)C(=O)Nc2ccc(F)cc2)[C@@H](C)CN([C@@H](C)CO)C(=O)c2cc(NC(=O)C3CCCCC3)ccc2O1,-14.5% [at 6 µM]
4,COCC#Cc1ccc2c(c1)O[C@H](CN(C)S(=O)(=O)c1cccc(F)c1)[C@@H](C)CN([C@H](C)CO)S2(=O)=O,14.5% [at 0.195 µM]
5,Cc1ccsc1/C=N/Nc1cccc(C(=O)O)c1,25.6% [at 0.8 µM]
6,O=C(NCCc1ccccc1)c1ccc2nccnc2c1,9%
7,O=C(C[C@H]1CC[C@H](NS(=O)(=O)c2cccc(F)c2)[C@@H](CO)O1)N1CCCCC1,20.1% [at 0.05 µM]
8,Cc1cc(-c2ccccc2)n2ncc(-c3ccccc3)c2n1,19.9% [at 0.8 µM]
9,Cc1ccnc(Nc2nc(-c3sc(C)nc3C)cs2)c1,-16.3% [at 6 µM]
10,C[C@H](CO)N1C[C@H](C)[C@H](CN(C)C(=O)Nc2ccccc2)OCCCC[C@H](C)Oc2ccc(NC(=O)C3CCCCC3)cc2C1=O,9.5% [at 3 µM]
11,O=C(Nc1nc2ccccc2[nH]1)c1ccc(Cl)cc1,71.5% [at 0.8 µM]
12,COc1ccc2nc(NC(=O)c3ccccc3F)sc2c1,34.9% [at 3 µM]
13,COc1cccc(NC(=O)Nc2cccc(C(=O)O)c2)c1,-21.7% [at 3 µM]
14,C[C@H](CO)N1C[C@H](C)[C@H](CN(C)C(=O)Nc2ccc(C(F)(F)F)cc2)OCCCC[C@H](C)Oc2ccc(NC(=O)NC3CCCCC3)cc2C1=O,66%
15,CCCCc1ccc(NC(=O)c2cnccn2)cc1,-14.3% [at 3 µM]
16,CC(C)c1nnc(NC(=O)c2ccc3c(c2)OCO3)s1,30.9% [at 0.38 µM]
17,COc1ccc(CC(=O)Nc2cccc(-c3nnc(-c4cccc(C)c4)o3)c2)cc1OC,-27%
18,O=C(Cc1ccncc1)NCC[C@H]1CC[C@H](NC(=O)C2CCCC2)[C@H](CO)O1,13.9% [at 0.1 µM]
19,O=C(O)c1ccc(Nc2nc3c(s2)CCCC3)cc1,49.8% [at 12 µM]
20,C[C@H](CO)N1C[C@H](C)[C@H](CN(C)C(=O)Nc2ccccc2)OCCCC[C@H](C)Oc2ccc(NC(=O)NC3CCCCC3)cc2C1=O,6.41%

row,Structure (SMILES),max activity
1,Cc1cc(C(=O)Nc2ccc(N3CCCCC3)cc2)no1,16% [at 0.195 µM]
2,COc1cccc(C(=O)Nc2ccc3c(c2)OC[C@@H](C)N(CC2CC2)C[C@H](C)[C@H](OC)CN(C)C3=O)c1,13% [at 0.05 µM]
3,Cc1cnc(NC(=O)c2sc3ccccc3c2Cl)s1,35.5% [at 6 µM]
4,Cc1cnc(NC(=O)COc2ccccc2Cl)s1,11.6%
5,COC(=O)c1c(N)sc(C(=O)NCCc2ccccc2)c1C,16.2% [at 3 µM]
6,CCCNC(=O)Nc1ccc2c(c1)C(=O)N(C)C[C@H](OC)[C@H](C)CN(Cc1ccc(-c3ccccn3)cc1)[C@@H](C)CO2,32.1% [at 0.75 µM]
7,Cc1ccc(S(=O)(=O)N(C)C[C@H]2Oc3c(cccc3N(C)C)C(=O)N([C@@H](C)CO)C[C@@H]2C)cc1,10.6% [at 6 µM]
8,O=C(Nc1ccc(NC(=O)c2ccco2)nc1)c1ccco1,-22.6%
9,O=C(c1ccccc1)N1CCSc2sccc2C1=O,36.7%
10,CCCn1c(C)cc(C(=O)CN2C(=O)c3ccccc3S2(=O)=O)c1C,-16% [at 3 µM]
11,O=C(c1ccc(F)cc1)N1CC(=O)N2[C@@H](CO)[C@@H](c3ccc(C#CC4CCCC4)cc3)[C@@H]2C1,32.7% [at 6 µM]
12,O=C(C[C@H]1C=C[C@@H](NC(=O)C2CCC2)[C@H](CO)O1)NCCCN1CCOCC1,-15.9% [at 1.6 µM]
13,c1ccc(-n2nnc3c(N4CCOCC4)ncnc32)cc1,32.3% [at 0.8 µM]
14,c1ccc(COc2ccc(OCCCN3CCCC3)cc2)cc1,-13.8% [at 0.05 µM]
15,Cc1oc(-c2ccc3c(c2)OCCO3)cc1C(=O)O,-18.6%
16,COc1ccc(-c2cc(C(=O)N3CCOCC3)no2)cc1,-14.8%
17,CCCC(=O)N1CCCC(c2cc(C(=O)Nc3ccccc3)no2)C1 (centres undefined),-23.2% [at 0.05 µM]
18,C[C@H](CO)N1C[C@H](C)[C@H](CN(C)C(=O)Nc2ccccc2)OCCCC[C@H](C)Oc2ccc(NC(=O)Nc3ccccc3)cc2C1=O,21.5%
19,CCn1cc(S(=O)(=O)Nc2cccnc2)cn1,9.79% [at 0.38 µM]
